# Source: the supplement of paper PMC12282887
# ± gives the standard deviation of the averaged measurements.
# Experiments:
# Experiment in all cases: promoter activity interaction Z-score (Lux/OD deviation from empty-vector control); higher = stronger promoter induction by the compound
# [1] = system: E. coli BW25113 acrABp lux reporter
# Method in brief: (§1)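 E. coli BW25113 (wild type or marA, soxS or rob deletion) carrying low-copy luxCDABE promoter reporters grew in 40 µl LB Lennox in 384-well plates at 37°C. Each compound was tested at four 1:2 dilutions in biological duplicates. OD600 and luminescence were read every 30 min for 12 h. Areas were taken over 0–8 h (wild type) or 1–9 h (mutants), and wells below 10% of median growth area were removed. The score is the Z-transformed residual of growth-normalised luminescence fitted against the empty-vector control.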
# [2] = system: E. coli BW25113 micFp lux reporter
# Method in brief: as §1
# [3] = system: E. coli BW25113 ompFp lux reporter
# Method in brief: as §1
# [4] = system: E. coli BW25113 robp lux reporter
# Method in brief: as §1
# [5] = system: E. coli BW25113 soxSp lux reporter
# Method in brief: as §1
# [6] = system: E. coli BW25113 tolCp lux reporter
# Method in brief: as §1
# [7] = 7 µg/ml, genetic background: wild type
# [8] = 7 µg/ml, genetic background: ΔmarA
# [9] = 7 µg/ml, genetic background: Δrob
# [10] = 7 µg/ml, genetic background: ΔsoxS
# [11] = 14 µg/ml, genetic background: wild type
# [12] = 14 µg/ml, genetic background: ΔmarA
# [13] = 14 µg/ml, genetic background: Δrob
# [14] = 14 µg/ml, genetic background: ΔsoxS
# [15] = 28 µg/ml, genetic background: wild type
# [16] = 28 µg/ml, genetic background: ΔmarA
# [17] = 28 µg/ml, genetic background: Δrob
# [18] = 28 µg/ml, genetic background: ΔsoxS
# [19] = 56.1 µg/ml, genetic background: wild type
# [20] = 56.1 µg/ml, genetic background: ΔmarA
# [21] = 56.1 µg/ml, genetic background: Δrob
# [22] = 56.1 µg/ml, genetic background: ΔsoxS
smiles,measurement,setting,value
COc1cc(NS(=O)(=O)c2ccc(N)cc2)ncn1 [Sulfamonomethoxine],promoter activity interaction Z-score,[1]; [7],-0.0629 ± 0.12
same,promoter activity interaction Z-score,[1]; [8],-0.0827 ± 0.19
same,promoter activity interaction Z-score,[1]; [9],-0.194 ± 0.069
same,promoter activity interaction Z-score,[1]; [10],-0.131 ± 0.45
same,promoter activity interaction Z-score,[1]; [11],-0.0954 ± 0.051
same,promoter activity interaction Z-score,[1]; [12],0.444 ± 0.69
same,promoter activity interaction Z-score,[1]; [13],0.0478 ± 0.2
same,promoter activity interaction Z-score,[1]; [14],-0.102 ± 0.4
same,promoter activity interaction Z-score,[1]; [15],0.289 ± 0.03
same,promoter activity interaction Z-score,[1]; [16],0.686 ± 0.39
same,promoter activity interaction Z-score,[1]; [17],0.139 ± 0.014
same,promoter activity interaction Z-score,[1]; [18],-0.0503 ± 0.27
same,promoter activity interaction Z-score,[1]; [19],0.594 ± 0.059
same,promoter activity interaction Z-score,[1]; [20],1.43 ± 0.56
same,promoter activity interaction Z-score,[1]; [21],1.32 ± 0.6
same,promoter activity interaction Z-score,[1]; [22],0.654 ± 0.63
same,promoter activity interaction Z-score,[2]; [7],-0.11 ± 0.081
same,promoter activity interaction Z-score,[2]; [8],-0.104 ± 0.066
same,promoter activity interaction Z-score,[2]; [9],0.00985 ± 0.087
same,promoter activity interaction Z-score,[2]; [10],-0.0124 ± 0.09
same,promoter activity interaction Z-score,[2]; [11],0.129 ± 0.024
same,promoter activity interaction Z-score,[2]; [12],-0.112 ± 0.13
same,promoter activity interaction Z-score,[2]; [13],-0.0554 ± 0.081
same,promoter activity interaction Z-score,[2]; [14],0.0346 ± 0.00076
same,promoter activity interaction Z-score,[2]; [15],-0.113 ± 0.28
same,promoter activity interaction Z-score,[2]; [16],0.0381 ± 0.13
same,promoter activity interaction Z-score,[2]; [17],-0.0788 ± 0.15
same,promoter activity interaction Z-score,[2]; [18],-0.00695 ± 0.03
same,promoter activity interaction Z-score,[2]; [19],0.345 ± 0.27
same,promoter activity interaction Z-score,[2]; [20],-0.0779 ± 0.035
same,promoter activity interaction Z-score,[2]; [21],0.446 ± 0.3
same,promoter activity interaction Z-score,[2]; [22],0.145 ± 0.15
same,promoter activity interaction Z-score,[3]; [7],0.897 ± 1
same,promoter activity interaction Z-score,[3]; [8],0.44 ± 0.78
same,promoter activity interaction Z-score,[3]; [9],0.229 ± 0.2
same,promoter activity interaction Z-score,[3]; [10],0.152 ± 0.17
same,promoter activity interaction Z-score,[3]; [11],0.907 ± 0.69
same,promoter activity interaction Z-score,[3]; [12],0.36 ± 0.52
same,promoter activity interaction Z-score,[3]; [13],0.708 ± 0.82
same,promoter activity interaction Z-score,[3]; [14],0.102 ± 0.078
same,promoter activity interaction Z-score,[3]; [15],1.05 ± 0.98
same,promoter activity interaction Z-score,[3]; [16],1.11 ± 0.74
same,promoter activity interaction Z-score,[3]; [17],0.731 ± 0.18
same,promoter activity interaction Z-score,[3]; [18],0.341 ± 0.13
same,promoter activity interaction Z-score,[3]; [19],2.04 ± 0.99
same,promoter activity interaction Z-score,[3]; [20],2.09 ± 0.78
same,promoter activity interaction Z-score,[3]; [21],2.95 ± 1.7
same,promoter activity interaction Z-score,[3]; [22],1.94 ± 0.43
same,promoter activity interaction Z-score,[4]; [7],1.09 ± 0.49
same,promoter activity interaction Z-score,[4]; [8],0.0134 ± 0.083
same,promoter activity interaction Z-score,[4]; [9],-0.027 ± 0.51
same,promoter activity interaction Z-score,[4]; [10],-0.114 ± 0.21
same,promoter activity interaction Z-score,[4]; [11],1.2 ± 0.46
same,promoter activity interaction Z-score,[4]; [12],-0.0907 ± 0.34
same,promoter activity interaction Z-score,[4]; [13],0.416 ± 0.81
same,promoter activity interaction Z-score,[4]; [14],-0.326 ± 0.46
same,promoter activity interaction Z-score,[4]; [15],0.911 ± 0.12
same,promoter activity interaction Z-score,[4]; [16],1.16 ± 0.43
same,promoter activity interaction Z-score,[4]; [17],0.643 ± 0.1
same,promoter activity interaction Z-score,[4]; [18],0.227 ± 0.12
same,promoter activity interaction Z-score,[4]; [19],2 ± 0.41
same,promoter activity interaction Z-score,[4]; [20],2.2238 ± 0.0018
same,promoter activity interaction Z-score,[4]; [21],1.45 ± 0.23
same,promoter activity interaction Z-score,[4]; [22],1.99 ± 0.18
same,promoter activity interaction Z-score,[5]; [7],-0.238 ± 0.08
same,promoter activity interaction Z-score,[5]; [8],-0.23 ± 0.096
same,promoter activity interaction Z-score,[5]; [9],-0.34 ± 0.09
same,promoter activity interaction Z-score,[5]; [10],-0.327 ± 0.54
same,promoter activity interaction Z-score,[5]; [11],-0.126 ± 0.13
same,promoter activity interaction Z-score,[5]; [12],-0.374 ± 0.052
same,promoter activity interaction Z-score,[5]; [13],-0.287 ± 0.064
same,promoter activity interaction Z-score,[5]; [14],-0.322 ± 0.51
same,promoter activity interaction Z-score,[5]; [15],-0.403 ± 0.15
same,promoter activity interaction Z-score,[5]; [16],-0.289 ± 0.029
same,promoter activity interaction Z-score,[5]; [17],-0.503 ± 0.07
same,promoter activity interaction Z-score,[5]; [18],-0.224 ± 0.42
same,promoter activity interaction Z-score,[5]; [19],-0.28 ± 0.14
same,promoter activity interaction Z-score,[5]; [20],-0.0803 ± 0.1
same,promoter activity interaction Z-score,[5]; [21],-0.502 ± 0.17
same,promoter activity interaction Z-score,[5]; [22],-0.113 ± 0.36
same,promoter activity interaction Z-score,[6]; [7],-0.23 ± 0.84
same,promoter activity interaction Z-score,[6]; [8],0.608 ± 0.35
same,promoter activity interaction Z-score,[6]; [9],0.27 ± 0.051
same,promoter activity interaction Z-score,[6]; [10],-0.223 ± 1.2
same,promoter activity interaction Z-score,[6]; [11],1.12 ± 0.49
same,promoter activity interaction Z-score,[6]; [12],-0.382 ± 0.79
same,promoter activity interaction Z-score,[6]; [13],-0.826 ± 0.66
same,promoter activity interaction Z-score,[6]; [14],0.183 ± 1.1
same,promoter activity interaction Z-score,[6]; [15],-0.0377 ± 0.24
same,promoter activity interaction Z-score,[6]; [16],1.63 ± 0.99
same,promoter activity interaction Z-score,[6]; [17],-0.142 ± 0.15
same,promoter activity interaction Z-score,[6]; [18],0.453 ± 0.22
same,promoter activity interaction Z-score,[6]; [19],0.726 ± 1
same,promoter activity interaction Z-score,[6]; [20],0.457 ± 1.5
same,promoter activity interaction Z-score,[6]; [21],-0.189 ± 0.24
same,promoter activity interaction Z-score,[6]; [22],0.283 ± 0.55
